High-throughput results as filed in PubChem BioAssay.
Hits are enriched below; roughly 10% of the tested compounds scored in any of these assays.
GLS inhibitor: qHTS for Inhibitors of Glutaminase (GLS). Glutaminase kidney isoform, mitochondrial (Homo sapiens), O94925. GLS enzymatic activity, qHTS titration. Potency, µM (titrated, usually from 45.5 µM), inactives show at the top dose activity change, negative = inhibition, most hits filed as inhibitors. hit rate 0.21% among 410,000; note: % is set by controls: 0 for no effect and ±100 for the full control effect
Target sequence (O94925 whole entry, looked up, canonical isoform): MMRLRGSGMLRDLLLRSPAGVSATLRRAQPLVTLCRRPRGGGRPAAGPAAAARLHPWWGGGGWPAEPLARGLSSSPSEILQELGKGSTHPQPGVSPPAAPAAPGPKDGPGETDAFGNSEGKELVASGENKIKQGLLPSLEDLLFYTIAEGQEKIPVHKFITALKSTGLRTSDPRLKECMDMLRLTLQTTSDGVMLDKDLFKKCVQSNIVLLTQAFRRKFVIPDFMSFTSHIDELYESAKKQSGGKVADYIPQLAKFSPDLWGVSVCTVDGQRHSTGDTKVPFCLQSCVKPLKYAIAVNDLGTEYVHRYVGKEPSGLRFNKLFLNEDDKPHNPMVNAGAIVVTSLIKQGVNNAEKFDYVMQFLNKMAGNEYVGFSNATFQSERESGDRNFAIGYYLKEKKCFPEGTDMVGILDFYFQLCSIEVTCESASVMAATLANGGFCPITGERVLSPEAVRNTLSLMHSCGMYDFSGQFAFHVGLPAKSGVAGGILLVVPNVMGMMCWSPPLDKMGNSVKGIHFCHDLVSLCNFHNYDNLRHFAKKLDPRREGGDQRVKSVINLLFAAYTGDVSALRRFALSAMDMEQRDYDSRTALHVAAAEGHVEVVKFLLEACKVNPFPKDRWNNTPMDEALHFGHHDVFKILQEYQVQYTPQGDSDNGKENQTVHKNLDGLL
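hKGA in 45 mM KH2PO4 pH 8.2, 0.02% Tween-20 with pin-transferred compounds; 1 mM L-glutamine (stock) plus glutamate oxidase/HRP/Amplex Red coupling added. Fluorescence read initially and after 30 min at RT.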
G9a block: qHTS Assay for Inhibitors of Histone Lysine Methyltransferase G9a; Histone-lysine N-methyltransferase EHMT2 (Homo sapiens), Q96KQ7; G9a H3K9 monomethylation, AlphaScreen, 2 h; Potency, µM (series often up to 102 µM), for inactives: at the highest dose activity, negative = inhibition, actives largely listed as inhibitors; hit rate 8.8% among 350,000; AID 504332, 2011; note: % is set by controls: 0 for no effect and ±100 for the full control effect; nearly all actives have a fitted effect of over 75% in size
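G9a (20 nM) preincubated 15 min RT with compounds, then 500 nM biotinylated H3K9 peptide and 20 uM SAM added; 2 h RT reaction. Monomethyl-H3K9 product detected by AlphaScreen with anti-H3K9me1 antibody, streptavidin donor and anti-rabbit IgG acceptor beads.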
HP1b binding inh: HTS for Inhibitors of HP1-beta Chromodomain Interactions with Methylated Histone Tails | AlphaScreen HP1-beta / biotin-H3K9me3 peptide binding | Potency, µM (top dose mostly 114 µM), without a hit: at the highest dose activity change, negative = inhibition, most hits filed as inhibitors | hit rate 0.56% among 390,000 | AID 540317, 2011; note: nearly all actives have a fitted effect of over 70% in size
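AlphaScreen: HP1-beta (50 nM) preformed 30 min with biotin-H3(1-18)K9me3 peptide (50 nM) in PBS pH 7.4, 0.01% Tween-20. Compound added for 30 min at RT, then streptavidin donor/nickel chelate acceptor beads (10 ug/mL) for 30 min.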
BAZ2B block: qHTS Assay for Inhibitors of BAZ2B; Bromodomain adjacent to zinc finger domain protein 2B (Homo sapiens), Q9UIF8; AlphaScreen BAZ2B-H3K14Ac peptide displacement; Potency, µM (titrated, usually from 114 µM), without a hit: top-dose activity change, negative = inhibition, most hits filed as inhibitors; hit rate 4.4% among 360,000; AID 504333, 2011; note: % is set by controls: 0 for no effect and ±100 for the full control effect; nearly all actives have a fitted effect of over 60% in size
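Compounds, titrated to a top concentration of 110 uM, were incubated 30 min at room temperature with preformed BAZ2B/acetyl-K14 H3 peptide complex (50 nM each). Proximity signal was measured by AlphaScreen after 20 min with beads.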
JMJD2A Tudor: qHTS Assay for Inhibitors of JMJD2A-Tudor Domain | Lysine-specific demethylase 4A (Homo sapiens), O75164 | AlphaScreen JMJD2A-Tudor / H3K4me3 peptide binding | Potency, µM (top dose mostly 114 µM), inactives show at the highest dose activity change, negative = inhibition, actives largely listed as inhibitors | hit rate 4.4% among 390,000 | AID 504339, 2011; note: % is set by controls: 0 for no effect and ±100 for the full control effect; nearly all actives have a fitted effect of over 50% in size
An asterisk follows results filed as active; ? = inconclusive; . = not tested or not shown; [ ] = another dose, or the depositor's remark. Calls come from the whole dose curve; as a rule, active = well fitted curve in the direction sought with a large enough effect; inconclusive = small, poorly fitted or top-dose-only effect, or another doubt; inactive = no such curve, though single readings can be large; an effect the other way counts as inactive or inconclusive. Potency is the fitted concentration of half-maximal effect.

SMILES	GLS inhibitor	G9a block	HP1b binding inh	BAZ2B block	JMJD2A Tudor
O=C(O)CCc1ccc(-c2cccs2)n1CCC(=O)O	-4%	20µM*	28%	?	-29%
CCOC(=O)c1c(NC(=O)c2ccc(Br)cc2)sc2c1CCCC2	2%	10µM*	?	4%	-10%
O=C(NCC1CCCCC1)C1(CC2CC(c3cccc(Br)c3)=NO2)CCNCC1 (centres undefined)	10%	?	11%	-5%[57.1 µM]	-18%
O=C(CSc1nc2ccccc2s1)Nc1cc(S(=O)(=O)N2CCOCC2)ccc1O	16%	?	-28%	?	50µM*
NC(=O)c1ccc(NC(=O)CS(=O)(=O)c2cn(CC(=O)N3CCCC3)c3ccccc23)cc1	-5%	25µM*	60%	-19%	-2%
CC(=O)Oc1cccc(N2C(=O)c3ccc(C(=O)O)cc3C2=O)c1	-6%	2%[59 µM]	29%	.	-12%
CCN(CC)Cc1cc2[nH]c3c4ccc(Cl)cc4ncc3c2cc1OC	1%	45µM*	31%	-18%	-23%
COc1ccc(Nc2nccc(-c3cccc(N)c3)n2)cc1	17%	-23%	-9%	56µM*	-35%
Cc1cc(C)cc(-n2cc[nH]c2=S)c1	14%	0.79µM*	-4%	-26%	7.9µM*
Cc1cccc(N=Nc2cn[nH]c2-c2ccco2)c1	11%	?	?	20µM*	-11%[11.4 µM]
O=C(Cc1c[nH]c2ccccc12)Nc1ccc(N2CCOCC2)cc1	0%	22µM*	0%	?	?
COc1cc(F)c(S(=O)(=O)N2CCN(S(=O)(=O)c3ccc(N)cc3)CC2)c(F)c1	.	.	.	.	-6%
Cn1c(=O)c2cc(C(=O)N3CCN(c4ccc(Cl)cc4)CC3)sc2c2ccccc21	-9%	5%[59 µM]	41%	.	1%
Cc1nn2c(=S)[nH]nc2[nH]c1=O	?	7.1µM*	-16%	.	28µM*
Cc1ncc(CN2CCCC(C(=O)Nc3ccc(-c4ccco4)cc3)C2)cn1 (centres undefined)	1%	10%[0.501 µM]	14%[57 µM]	79µM*	-24%
COC(=O)CSCc1nc(-c2ccc(C(=O)OC)cc2)oc1C	6%	27%[59 µM]	41%	0%	4%
CCOc1ccc(N=c2scc(-c3ccccc3)n2CCO)cc1	37%	16µM*	?	8.9µM*	?
CC(=O)c1ccc(-n2c(CCC(=O)O)ccc2-c2ccccc2)cc1	1%	-14%[2.33 µM]	7%	-20%	-7%
O=C(/C=C1\NC2(CCCC2)Cc2ccccc21)N1CCOCC1	12%	32µM*	-17%	?	50µM*
COc1ccccc1NC(=O)C1=C(C)Nc2nc(SCc3ccc(Cl)cc3)nn2C1c1ccccc1Cl (centres undefined)	4%	-3%[59 µM]	24%	-2%	-13%
CCOc1cc(CN2CCc3c([nH]c4ccccc34)C2)ccc1OC	0%	11µM*	?	50µM*	3.2µM*
CN(C)CCCN1C(=O)c2cccc3c([N+](=O)[O-])ccc(c23)C1=O	4%	?	1%	?	-28%
O=[N+]([O-])c1ccc(O)c(C=Nc2cccc3ncccc23)c1	0%	13%[59 µM]	30%	-26%	-18%
CC(C)CCNC(=O)NC(=O)CSc1nnc2ccccn12	-2%	5%[59 µM]	18%	15%	3%
O=C(NCC1CCN(Cc2cccc(Cl)c2)CC1)Nc1ccc(Cl)cc1	-10%	-13%	43%	-38%	-30%
SMILES	GLS inhibitor	G9a block	HP1b binding inh	BAZ2B block	JMJD2A Tudor
NC(COCc1ccccc1)c1csc(Nc2ccc(C(=O)NCCO)cc2)n1 (centres undefined)	5%	.	.	.	.
COc1ccc(Cn2ccnc2)cc1Br	-7%	?	6%	50µM*	?
Cc1ccc(OCC(=O)Nc2c(C(=O)c3ccccc3)oc3ccccc23)cc1C	3%	7%[59 µM]	45%	5%	0%
Cc1cccc(NC(=O)CN2C(=O)S/C(=C\c3ccccn3)C2=O)c1	-2%	-38%	69%	4%	-14%
Cc1ccc(N(CC(=O)NCc2ccc(F)cc2)C(=O)CCC(=O)Nc2ccccn2)cc1C	10%	15%[59 µM]	10%	3%	79µM*
CC(=O)c1cccc(OCC(O)CN2CCN(C(=O)c3ccco3)CC2)c1 (centres undefined)	-3%	?	?	71µM*	1.4µM*
CCCN1CCC(=O)N([C@H](COc2ccccc2)c2ccccc2)CC1	0%	40µM*	23%	?	-12%
CC(C)Cc1ccccc1S(N)(=O)=O	3%	?	63%	3%	-1%
Cc1ccc(CN2COc3c(Cl)cc4c(-c5ccccc5)cc(=O)oc4c3C2)cc1	-14%	4%[59 µM]	66%	-2%	-10%
Cc1cc(C)c(Nc2cc(S(=O)(=O)O)c(N)c3c2C(=O)c2ccccc2C3=O)c(C)c1	16%	2.8µM*	?	5.6µM*	7.9µM*
Cc1ncc(CN2CCCC(C(=O)Nc3ccc(-c4cscn4)cc3)C2)cn1 (centres undefined)	1%	.	33%	-4%	-14%
O=C(NCc1ccc(Cl)cc1)c1ccc2c(c1)NC(=O)C(CS(=O)(=O)Cc1ccccc1Cl)N2 (centres undefined)	-21%	?	6%	-15%	10%
Cc1ccc(NC(=S)NNC(=O)c2cccc([N+](=O)[O-])c2)cc1Cl	-1%	13µM*	-15%	?	?
CN[C@@H]1[C@H](O[C@H]2[C@H](O[C@H]3[C@H](O)[C@@H](O)[C@H](N=C(N)N)[C@@H](O)[C@@H]3N=C(N)N)O[C@@H](C)[C@]2(O)C=O)O[C@@H](CO)[C@H](O)[C@H]1O	0%	18µM*	.	.	.
CC(=O)c1cccc(NC(=O)Cn2c(=O)c(CNc3ccc(C)cc3)cc3cc4c(cc32)OCCO4)c1	10µM*	?	3%	?	-32%
CCOc1cc(N2CCOCC2)c(OCC)cc1NC(=O)c1ccccc1C	-3%	?	-10%	?	?
COc1ccc(-c2nc(S(=O)(=O)c3ccc(C)cc3)c(N3CCCCC3)o2)cc1	-7%	3.5µM*	?	?	50µM*
Cc1cc(S(=O)(=O)N2CCN(Cc3noc(CCC(=O)N4CCCCC4)n3)CC2)ccc1F	0%	?	18%	-22%	-18%
CCOC(=O)c1c(NC(=O)C2C3C=CC(C3)C2(C)C(=O)O)sc2c1CCCC2 (centres undefined)	2%	-15%[59 µM]	4%	56µM*	-34%
COc1ccc(OCC(=O)Nc2cc(S(=O)(=O)N3CCCC3)ccc2Cl)cc1	2%	-5%	9%	12%	-13%
COc1ccc(NC(=O)C2(c3cccs3)CCOCC2)cc1Cl	-4%	-17%[59 µM]	34%	-2%	-8%
C1=C(c2sc3ccccc3c2-c2ccc(OCCN3CCOCC3)cc2)CCCC1	-2%	.	2%	.	?
CC1CC(C)CN(CC(C)(C)NS(=O)(=O)c2ccccc2)C1 (centres undefined)	-27%	8.9µM*	?	50µM*	22µM*
